Sfp inh = qHTS Assay for Inhibitors of Bacillus subtilis Sfp phosphopantetheinyl transferase (PPTase) | Biochemical Sfp PPTase activity, qHTS | AID 1490, 2009 | hit rate 3.5% among 310,000 | Potency, µM, without a hit: largest response in the series, negative = inhibition, usual class: inhibitors;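 note: the enzyme is Sfp with the accession as filed and its product quenches rhodamine fluorescence; 0% = enzyme reaction without inhibitor and -100% = no enzyme wells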
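With Hepes-Na pH 7.6 buffer containing 10 mM MgCl2, Sfp (15 nM) modified BHQ-2-YbbR (12.5 uM) using rhodamine-CoA (5 uM). Two reads 30 minutes apart at 525/598 nm yielded each well's rate.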
ALOX12 inh = Primary qHTS assay for inhibitors of human arachidonate 12S-lipoxygenase (ALOX12): Round 2 | Potency, µM (series often up to 108 µM), for inactives: at the top dose activity change, negative = inhibition, most hits filed as inhibitors | purified 12hLO, xylenol orange hydroperoxide absorbance | hit rate 1.1% among 580,000 | AID 1671190, 2021 | Polyunsaturated fatty acid lipoxygenase ALOX12 (Homo sapiens), P18054; note: % is set by controls: 0 for no effect and ±100 for the full control effect
Target sequence (P18054 whole entry, looked up): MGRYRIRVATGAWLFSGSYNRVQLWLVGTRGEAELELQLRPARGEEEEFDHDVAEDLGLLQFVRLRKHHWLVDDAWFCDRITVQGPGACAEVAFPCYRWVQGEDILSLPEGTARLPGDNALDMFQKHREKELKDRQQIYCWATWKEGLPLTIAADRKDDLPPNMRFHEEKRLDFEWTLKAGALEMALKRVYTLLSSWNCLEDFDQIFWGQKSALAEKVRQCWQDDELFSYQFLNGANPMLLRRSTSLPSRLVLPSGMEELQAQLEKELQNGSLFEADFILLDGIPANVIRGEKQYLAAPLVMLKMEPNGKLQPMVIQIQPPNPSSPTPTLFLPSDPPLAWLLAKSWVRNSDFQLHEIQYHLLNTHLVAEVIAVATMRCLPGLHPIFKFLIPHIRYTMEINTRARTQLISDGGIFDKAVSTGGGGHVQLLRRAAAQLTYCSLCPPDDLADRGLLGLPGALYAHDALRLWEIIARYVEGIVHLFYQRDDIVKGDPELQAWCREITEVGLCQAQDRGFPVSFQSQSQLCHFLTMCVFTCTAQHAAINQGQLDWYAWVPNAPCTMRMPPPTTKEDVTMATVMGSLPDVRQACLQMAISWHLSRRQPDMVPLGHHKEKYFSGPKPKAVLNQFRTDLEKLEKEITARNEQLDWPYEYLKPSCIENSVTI
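Hydroperoxide product was detected by ferrous iron/xylenol orange as the 573 to 405 nm absorbance ratio. Arachidonic acid at 40 uM (final) was turned over for 30 min at room temperature by 150 nM human 12hLO, pH 7.0 Hepes buffer, after 15 min compound preincubation.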
VDR inh = Inhibitors of the vitamin D receptor (VDR): qHTS; Potency, µM, for inactives: max response, negative = inhibition, hits mostly inhibitors; hit rate 0.93% among 400,000; VDR-SRC2-3 peptide fluorescence polarization, 2 h; note: % is set by controls: 0 for no effect and ±100 for the full control effect
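VDR–SRC2-3 interaction, FP format. Cmpds 23 nl via pintool, brief spin, 2 h ambient incubation.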
Glioma ERSR ind = qHTS for Inducers of the Endoplasmic Reticulum Stress Response (ERSR) in Human Glioma: qHTS; AID 602332, 2012; Potency, µM, inactives show at the highest dose activation, usual class: activators; U87-MG GRP78 promoter luciferase reporter, 16 h; hit rate 0.02% among 420,000; note: series mostly up to about 76 µM; % of control where 0% means no effect; nearly all actives have a fitted effect of over 35% in size
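Stably transfected U87-MG glioma cells carrying a GRP78-based luciferase sensor; 16 h compound incubation. Luminescence end-point read 10 min after Bright-Glo addition at room temperature.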
G9a inh = qHTS Assay for Inhibitors of Histone Lysine Methyltransferase G9a. AID 504332, 2011. Potency, µM (highest dose often 102 µM), without a hit: top-dose activity, negative = inhibition, actives largely listed as inhibitors. G9a H3K9 monomethylation, AlphaScreen, 2 h. Histone-lysine N-methyltransferase EHMT2 (Homo sapiens), Q96KQ7. hit rate 8.8% among 350,000; note: % is set by controls: 0 for no effect and ±100 for the full control effect; nearly all actives have a fitted effect of over 75% in size
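G9a (20 nM) preincubated 15 min RT with compounds, then 500 nM biotinylated H3K9 peptide and 20 uM SAM added; 2 h RT reaction. Monomethyl-H3K9 product detected by AlphaScreen with anti-H3K9me1 antibody, streptavidin donor and anti-rabbit IgG acceptor beads.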
An asterisk follows results filed as active; ? = inconclusive; . = not tested or not shown; ! = not confirmed by another sample; [ ] = dose if it differs, or a comment. Many of the other results were omitted from the sample, so hits are more common in it than they were. Calls come from the whole dose curve; as a rule, active = well fitted curve in the direction sought with a large enough effect; inconclusive = small, poorly fitted or top-dose-only effect, or another doubt; inactive = no such curve, though single readings can be large; an effect the other way counts as inactive or inconclusive. Potency is the fitted concentration of half-maximal effect.

SMILES	Sfp inh	ALOX12 inh	VDR inh	Glioma ERSR ind	G9a inh
NC(=O)c1c(N)sc2c1CCC2	22µM*	-15%	-4%	-1%	.
CC(=O)NC(=S)Nc1cccc([N+](=O)[O-])c1	18%	0%	-15%	-4%	-33%
CCN1C(=O)/C(=C/c2ccc(OCc3ccc(C(=O)O)cc3)c(Cl)c2)NC1=S	19%	-2%	?	0%	71µM*
Cc1ccc(Cl)cc1N1CCN(C(=O)C2CCN(c3nnc(-n4cccc4)s3)CC2)CC1	-5%	298%	15%	0%	-1%[59 µM]
COc1ccc(CSc2ccc(S(=O)(=O)N3CCOCC3)cn2)cc1F	.	-11%	.	.	.
CCCCn1c(-c2ccco2)nc2ccccc2c1=O	-24%	3%	1%	-3%	50µM*
O=S1OCCSc2sc(=S)sc2SCCO1	.	28µM*	.	.	.
O=[N+]([O-])c1ccccc1N/N=C\c1ccccc1Cl	8%	-4%	21%	1%	-4%[59 µM]
Nc1nc(Nc2ccc(F)cc2)nc(-c2cc3ccccc3o2)n1	.	-8%	.	.	.
Cc1ccnc(NC(=S)NC(=O)c2ccco2)c1	?	?	-13%	2%	-13%
NC(=O)C[C@H](NC(=O)Cc1ccc(O)cc1O)C(=O)O	?	?	-6%	-4%	27%[59 µM]
COc1ccccc1N1CCN(C(c2ccccc2)c2nnnn2Cc2ccccc2)CC1 (centres undefined)	.	.	-17%	-3%	.
CN(c1cc(=O)c2ccnc(NCc3ccc4c(c3)OCO4)c2o1)C1CCOCC1	.	-2%[176 µM]	.	.	.
O=[N+]([O-])c1ccc(CSc2nnc(Cc3ccccc3)n2-c2ccc(F)cc2)cc1	15%	?	-15%	-4%	-13%[59 µM]
CCN(CC(=O)Nc1c(C(=O)OC)[nH]c2ccc(C)cc12)c1ccc2c(c1)OCO2	45µM*	0%	-2%	-4%	35µM*
Fc1ccccc1COc1ccc(Br)cc1CNCc1ccncc1	79µM*	?	1%	-13%	?
CCS(=O)(=O)n1nc(-c2ccc(Cl)cc2)nc1SC	56µM*	?	10%	0%	7%[59 µM]
CCc1ccc2nc(N3C(=O)C(O)=C(C(=O)c4ccco4)C3c3cccs3)sc2c1 (centres undefined)	-16%	.	?	2%	?
COc1cccc(NC(=S)NCCc2ccccn2)c1	?	-7%	-15%	1%	28µM*
O=C(Nc1ccc(-c2ccco2)cc1)C1CCCN(Cc2ccc(CO)o2)C1 (centres undefined)	45µM*	0%	-7%	4%	.
COC(=O)C1=C(C)N(Cc2ccco2)C(=O)N[C@H]1c1ccc(Br)cc1	?	.	0%	.	50µM*
O=c1[nH]c(Cc2ccc(F)cc2)nc2scc(-c3ccc(F)cc3)c12	-79%	?	?	-2%	3.5µM*
N#Cc1ccc(NC(=O)C2CC(c3ccccc3F)=NO2)cc1 (centres undefined)	.	7%	.	.	.
CC1=CC(C)(C)N(C(=O)CCl)c2cc(C)ccc21	11%	-6%	-16%	-6%	67%
O=C(NC1CC1)c1cc(SCC(=O)N2CCCCC2)nc2ccccc12	.	17%	.	.	.
SMILES	Sfp inh	ALOX12 inh	VDR inh	Glioma ERSR ind	G9a inh
COc1cccc(NC(=O)CCS(=O)(=O)c2cc(-c3cc(C)no3)ccc2OC)c1	.	18%	.	.	.
Cc1ccc(S(=O)(=O)c2nc(-c3ccccc3)oc2N2CCCCCC2)cc1	.	-25%	2%	.	?
O=C(NCC(c1ccccc1)c1c[nH]c2ccccc12)c1ccc[n+]([O-])c1 (centres undefined)	.	-31%	.	.	.
CC(C)CN(CC(C)C)C(=O)c1cccc(S(=O)(=O)N2CCc3ccccc32)c1	6%	1%	31%	-7%	79µM*
O=c1[nH]c(CNCc2cccnc2)nc2ccccc12	25µM*	1%	5%	-1%	?
COCC1CN(Cc2ccc(Cl)c(F)c2)CC12CCNCC2 (centres undefined)	.	29%	.	.	.
COC(=O)c1cc(C(=O)Nc2nnc(CC(C)(C)C)s2)cc([N+](=O)[O-])c1	?	13%	-15%	-3%	45µM*
O=C(NCC(c1ccco1)N1CCc2ccccc21)c1ccccc1F (centres undefined)	.	-9%	-11%	-3%	56µM*
COc1ncc(-c2ccc3ncn(C4CC4)c(=O)c3n2)cn1	.	22%[176 µM]	.	.	.
COc1ccc(C(=O)CCC(=O)OCC(=O)c2ccc3c(c2)OCCO3)cc1	.	-8%	.	.	.
Cc1ccc(CN(C)Cc2ccccc2)o1	.	11%	.	.	.
CC(C)CCNC(=S)Nc1ccccn1	-43%	?	-1%	-1%	1µM*
CCOC(=O)c1c(-c2ccccc2)nc2ccccc2c1-c1ccccc1	.	-6%	.	.	.
COc1cc(/C=C2\N=C(C)OC2=O)cc(OC)c1OC	6%	?	40µM*	-2%	32µM*
O=C(NCc1ccco1)c1nn(Cc2ccccc2)c(=O)c2ccccc12	.	-12%	.	.	.
CN1C(=O)C(O)(CC(=O)c2ccccc2O)c2cc(Br)ccc21 (centres undefined)	1%	-1%	-14%	-5%	24%[59 µM]
COc1ccccc1-c1nnc(SCc2nnc(C)o2)n1CCc1ccccc1	.	4%	.	.	.
CCOC(=O)N1CCC(NC(=O)c2cnn3c2NC(c2ccco2)CC3C(F)(F)F)CC1 (centres undefined)	56µM*	-10%	-10%	-6%	?
COC(=O)C1=C(C)N(Cc2ccccc2)C(=S)N[C@H]1c1cccc(F)c1	1%	?	-14%	-3%	-19%
COc1ccc2c(c1)C(C)=CC(C)(C)N2S(=O)(=O)c1ccc(C)cc1	0%	-3%	-15%	-3%	87%
Cc1ccc2c(c1)C1NC(=S)NC(C)(O2)C1C(=O)Nc1ccc(Cl)cc1 (centres undefined)	21%	28µM*	-27%	-6%	18%
CN(C)c1cccc2c1C(=O)c1ccccc1C2=O	-10%	-17%	-25%	1%	11µM*
COc1ccc(/C=N/Nc2ncccc2[N+](=O)[O-])c(OC)c1	9%	-16%	-17%	-6%	28µM*
O=C(NCCCN1CCOCC1)c1ccc2c(c1)N(Cc1c(F)cccc1Cl)C(=O)c1ccccc1S2	-4%	?	-13%	-4%	35µM*
Cc1ccc(NC(=O)Cc2n[nH]c(=O)c3ccccc23)cc1	.	-24%	.	.	.
C(=Nc1cccc2c(N=Cc3ccco3)cccc12)c1ccco1	-11%	.	-17%	-2%	40µM*
Nc1nnnn1Cc1nnc(SCc2ccccc2Cl)n1-c1ccccc1	.	46%	.	.	.
CSc1ccc(C(=S)N2CCN(C)CC2)cc1	6.3µM*	-7%	-54%	-3%	?
C=CCc1ccc(OCCOCCNCCOC)c(OC)c1	20%	-3%	-1%	-2%	-3%
O=C(NCC(c1ccco1)N1CCCC1)c1ccccc1Sc1ccc(C(F)(F)F)cc1[N+](=O)[O-] (centres undefined)	.	?	-15%	-4%	10µM*
